Shown are actives, neighbours in structure and some others; about 5.2% of the full set was active somewhere.
Coupling enz = counter-screen for Giardia aldolase inhibitors: coupling enzyme system; coupling enzyme system counterscreen, AmpLite Red fluorescence; activity change, negative = inhibition, % at 58.2 µM, hits read low; hit rate 0.67% among 290,000; in the data active means activity change below about -30%
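Fluorescence at 525 nm excitation and 598 nm emission measured inhibition of the coupled detection system without aldolase. Compounds (at 57.5 uM final) were preincubated 10 min at room temperature with coupling enzyme reagent before a 20 min substrate/AmpLite Red step.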
Tau fluor cs = counter-screen for tau fibril formation inhibitors; tau K18 P301L Alexa594 fluorescence, heparin fibrillization; Potency, µM (series often up to 57.7 µM), inactives show top-dose activity change, negative = decrease; hit rate 0.93% among 280,000; AID 1463; further: potency means the concentration at half of the fitted maximal effect; nearly all actives have a fitted effect of over 55% in size
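Human K18 P301L tau (15 uM unlabeled plus 0.24 uM Alexa 594-labeled, final) in 100 mM sodium acetate pH 7 was mixed with compound and 20 uM heparin and incubated 6 hr at 37 C.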
Sfp inh = inhibitors of Bacillus subtilis Sfp phosphopantetheinyl transferase | hit rate 3.5% among 310,000 | Biochemical Sfp PPTase activity, qHTS | Potency, µM, inactives show largest response in the series, negative = inhibition, most hits filed as inhibitors;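 further: the enzyme is Sfp with the accession as filed and its product quenches rhodamine fluorescence; potency means the concentration at half of the fitted maximal effect; 0% = enzyme reaction without inhibitor and -100% = no enzyme wells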
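Compounds were incubated with enzyme (final 15 nM) for 15 min at room temperature before substrate addition started the reaction. Fluorescence at 525 nm excitation, 598 nm emission was recorded immediately and after 30 minutes.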
Tau fibril ThT = tau fibrillization inhibition (ThT binding); P10636; hit rate 2.1% among 270,000; Potency, µM (top dose mostly 57.4 µM), without a hit: top-dose activity, negative = inhibition, usual class: inhibitors; AID 1460; recombinant tau K18 P301L (four-repeat tau fragment), heparin-induced fibrillization, ThT fluorescence; further: potency means the concentration at half of the fitted maximal effect; nearly all actives have a fitted effect of over 55% in size
Target sequence (P10636 561-689 P618L limits assumed): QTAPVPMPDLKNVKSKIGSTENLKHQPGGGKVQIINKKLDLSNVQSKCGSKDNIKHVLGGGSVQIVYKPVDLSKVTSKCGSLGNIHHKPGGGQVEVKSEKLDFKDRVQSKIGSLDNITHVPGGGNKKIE
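Heparin-induced (20 uM) aggregation of recombinant human K18 P301L tau, 15 uM unlabeled with 0.24 uM labeled, pH 7 acetate buffer, 6 hr at 37 C with compound. Fibrils quantified by 30 uM ThT fluorescence after 1 hr ambient incubation.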
Tau fibril FP = blocks human tau fibril formation measured by polarization | P10636 | K18 P301L tau heparin fibrillization, Alexa594 FP, 6 h | Potency, µM (highest dose often 57.7 µM), inactives show top-dose activity, negative = inhibition, most hits filed as inhibitors | hit rate 0.39% among 280,000 | AID 1468; further: potency means the concentration at half of the fitted maximal effect; nearly all actives have a fitted effect of over 55% in size
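Human tau K18 […] P301L fragment, 15 uM unlabeled plus 0.24 uM Alexa 594-labeled tau (final), with compound and 20 uM heparin in 100 mM sodium acetate pH 7; 6 hr at 37 C, then Alexa 594 FP read.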
The depositor's hits bear a star; u = inconclusive; x = no result shown; [ ] = dose if it differs, or a comment. Unless noted, the call rests on the fitted dose curve; in most records, active means well fitted curve in the direction sought with a large enough effect; inconclusive means small, poorly fitted or top-dose-only effect, or another doubt; inactive means no such curve, though single readings can be large; an effect the other way counts as inactive or inconclusive. Unless noted, on the % scale 0 is the no-effect control and ±100 the full control effect.

SMILES	Coupling enz	Tau fluor cs	Sfp inh	Tau fibril ThT	Tau fibril FP
COc1cc(Nc2nc(-c3ccccc3)c3cc(C)ccc3n2)cc(OC)c1OC	-6	u	-26%	16µM*	u
O=C(O)c1ccccc1/C=N/N1CCN(C2c3ccccc3-c3ccccc32)CC1	14	-4%	8%	-10%	-7%
O=C(Nc1ccc(Br)cc1)c1cc(S(=O)(=O)N2CCc3ccccc32)ccc1F	x	u	x	8%	u
CC(C)=CCC/C(C)=C/CO/N=C1/C[C@@H](O)[C@@H](O)[C@@H]2[C@H]3C(=O)N(c4ccc(F)cc4F)C(=O)[C@@H]3CC[C@H]12	-1	-6%[11.6 µM]	-2%	0%[11.5 µM]	-14%[11.6 µM]
CC(O)CSc1nc2c(c(=O)[nH]c(=O)n2C)n1Cc1ccccc1 (stereo unspecified)	1	x	16%	x	x
COc1c(OC(C)=O)ccc(/C=C/c2ccc3cccc(OCc4ccccc4)c3n2)c1[N+](=O)[O-]	0	u	9%	u	-1%
Cn1c(N)c(C(=O)COC(=O)c2ccccn2)c(=O)n(C)c1=O	1	-1%	6%	0%	-7%
S=C(NCC1CCCO1)NC1CCCCC1 (stereo unspecified)	3	-1%	11µM*	9%	5%
COc1cc(CNc2ccc(O)cc2)cc(Br)c1OCc1ccccc1F	-57*	13µM*[quencher]	28µM*	25µM*	u
O=C(O)CC1CCCc2ccccc2C1O (stereo unspecified)	x	-9%	x	-5%	-7%
CCOc1ccc(/C=C/C(=O)Nc2ccc3nc(N(CC)CC)cc(C)c3c2)cc1OC	x	u	x	7.1µM*	u
O=C(COc1ccc(Br)cc1Cl)NC(=S)Nc1ccccn1	2	x	56µM*	x	x
N#CC1=C(c2ccccc2)/C(=C/c2ccccc2)OC1=O	0	u	u	-25%	8%
CC(C)NC(=O)CSc1nc2ccccc2n1-c1ccccc1	3	-12%	19%	-12%	1%
COc1ccc(-c2cn(-c3ccc(C)cc3)c(S(=O)(=O)CC(=O)Nc3ccc(F)cc3)n2)cc1	x	u	x	-10%	u
O=S(=O)(Nc1ccccc1)c1cccc2nsnc12	2	x	13%	x	x
Cc1nc(NS(=O)(=O)c2ccccc2)sc1NC(=O)Nc1ccc(Cl)cc1	6	u	79µM*	u	11%
Clc1ccccc1/C=N/NC1=Nc2cccc3cccc1c23	-2	-28%	-1%	2µM*	3%
N#C/C(=C(/O)CN1CCCC1)c1nc(-c2ccccc2)cs1	-7	-9%	32µM*	-16%	2%
CCCCNC(=O)c1sc(=S)n2c1[nH]c(=O)c1ccccc12	7	u	-5%	16µM*	u
Cc1nc(NC(=O)c2ccc(Cl)cc2)sc1-c1csc(Nc2cccc(F)c2)n1	-1	13µM*[quencher]	5%	7.1µM*	u
CCOC(=O)c1[nH]c2ccccc2c1NC(=O)c1cc(OCC)c(OCC)c(OCC)c1	x	u	x	-12%	10%
CCC(CC)C(=O)Nc1ccc2nc(SCC(=O)N3CCOCC3)sc2c1	x	2%	x	-3%	5%
Cc1ccc(Nc2c(-c3c[nH]c4ccccc34)nc3ccccn23)cc1	x	8.9µM*[quencher]	x	u	-4%
CCCCn1c(SCC(=O)NCc2ccccc2)nc2ccc(N3CCOCC3)cc2c1=O	-37*	-9%	-29%	-14%	8%
SMILES	Coupling enz	Tau fluor cs	Sfp inh	Tau fibril ThT	Tau fibril FP
CCOc1ccc(NC(=O)CC2C(=O)N(c3ccccc3)C(=O)N2Cc2ccc3c(c2)OCO3)cc1 (stereo unspecified)	x	-19%	x	4%	-2%
Cc1ccc(N/N=C(\C#N)C(N)=S)cc1C	1	-23%	56µM*	u	3%
COc1ccc(CNC(=O)c2sc3nc4n(c(=O)c3c2C)CCCCC4)cc1	x	-14%	x	-15%	4%
CNS(=O)(=O)c1ccc2nc(NC(=O)c3ccc(N4C(=O)CCC4=O)cc3)sc2c1	3	-16%	14µM*	-10%	-1%
CC(C)(C)c1ccc(O)c(N=Cc2cc(Br)ccc2O)c1	-5	u	50µM*	u	-5%
N#C/C(=C\c1ccc([N+](=O)[O-])o1)C(=O)Nc1ccc(F)cc1	-17	u	40µM*	14µM*	u
CCC1CN(C(=O)N2CCC(C(=O)NCCc3ccc(Cl)cc3)CC2)c2ccccc2O1 (stereo unspecified)	x	5µM*[quencher]	x	-4%	12%
